In PMC5540273 (PLoS ONE, 2017):

system: RPS6KA5(Kin.Dom.1-N-terminal); settings: concentration: 1 μM, replicates: in singlicate; n = 1
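Note: KINOMEscan kinase panel screen.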

| Structure (SMILES) | %Inh [%] |
| --- | --- |
| Cc1cccc(Nc2nc(N[C@H]3CCNC3)ncc2C(N)=O)c1.Cl [GSK2197149] | 2 |
| O=C(Nc1ccccc1F)NC1CCN(c2ccnc(Nc3ccc(F)cc3)n2)CC1 [GSK1379800] | 0 |
| CN(C)S(=O)(=O)c1cc(-c2ccc3nccc(-c4cccc(S(N)(=O)=O)c4)c3c2)cnc1N [GSK1669921] | 16 |
| COc1ccc(CNC(=O)NC2CCN(c3ccnc(Nc4ccc(F)cc4)n3)CC2)cc1 [GSK1379788] | 7 |
| Cl.Cl.NCC(C(=O)Nc1cc(Br)c(-c2ccnc3[nH]ccc23)s1)c1ccccc1 (stereo not shown) [GSK1269851] | 10 |
| COC(=O)Nc1nc2ccc(Oc3ccc(NC(=O)Nc4cc(C(F)(F)F)ccc4F)cc3)cc2n1C.Cl [GW692089] | 0 |
| Nc1ncc(-c2cccnc2)c2scc(-c3ccc4c(c3)CCN4C(=O)Cc3ccccc3)c12 [GSK683281] | 21 |
| Cc1ccc(C(=O)Nc2ccc(Nc3ccnc4cc(-c5nccs5)ccc34)cc2O)cc1.Cl [GW494702] | 0 |
| Cn1cc(-c2[nH]c3cc(NC(=O)[C@H](N)C4CCCCC4)cc4c3c2C=NNC4=O)cn1 | 34 |
| CCc1ccc(-c2ccc3c(c2)-c2c(cnn2C)S(=O)(=O)N3C)cc1 | 7 |
| Nc1ncc(-c2ccc3nccc(-c4ccncc4)c3c2)cc1S(=O)(=O)N1CCOCC1 [GSK1627798] | 18 |
| O=C(Nc1n[nH]c2nc(-c3ccc(O)cc3)ccc12)C1CC1 [SB-710363] | 0 |
| O=C(O)C(F)(F)F.O=C(O)C(F)(F)F.O=c1[nH]ccc2nc(N[C@@H]3CCCNC3)nc(Nc3ccc(S(=O)(=O)N4CCOCC4)cc3)c12 [GSK2177277] | 77 |
| COc1cccc(NC(=O)NC2CCN(c3ccnc(Nc4cc(OC)c(OC)c(OC)c4)n3)C2)c1 (stereo not shown) [GSK1379763] | 0 |
| CCS(=O)(=O)c1ccc(OC)c(Nc2nccc(-c3c(-c4cccc(NC(=O)c5c(F)cccc5F)c4)nn4ncccc34)n2)c1 [GSK326180] | 25 |
| COC(=O)Nc1nc2cc(Oc3ccc(NC(=O)Nc4cc(C(F)(F)F)ccc4F)cn3)ccc2[nH]1.Cl.Cl [GW681170] | 21 |
| COc1cc(Nc2nccc(N3CCC(NC(=O)Nc4cccc(C(C)=O)c4)C3)n2)cc(OC)c1OC (stereo not shown) [GSK1379753] | 9 |
| COc1cc(Nc2nccc(-c3c(-c4cccc(NC(=O)c5c(F)cccc5F)c4)nn4ccccc34)n2)cc(OC)c1OC [GSK323521] | 27 |
| Cl.Cl.NCC(NC(=O)c1cc(-c2ccccc2)c(-c2ccnc3[nH]ccc23)s1)c1ccccc1 (stereo not shown) [GSK1321561] | 4 |

| Structure (SMILES) | %Inh [%] |
| --- | --- |
| Cl.c1ccc(-c2ccc3c(Nc4ccc5[nH]ncc5c4)ccnc3c2)nc1 [GW440137] | 2 |
| CCn1c(-c2nonc2N)nc2c(C#CC(C)(C)O)ncc(OCCCCN)c21.O=C(O)C(F)(F)F.O=C(O)C(F)(F)F [GSK507274] | 37 |
| CN1CCN(CCCNc2nccc(-c3c(-c4ccc(F)cc4)nn4cc(C(F)(F)F)ccc34)n2)CC1 [GW621581] | 26 |
| Cl.Cl.NCC(NCc1ccc(-c2ccnc3[nH]ccc23)s1)c1ccccc1 (stereo not shown) [GSK1321565] | 32 |
| COc1cc(Nc2ncc3c(C)nc(-c4cc5ccccc5[nH]4)n3n2)cc(OC)c1OC [GW869516] | 0 |
| Nc1ncnc2c1nc(-c1ccccc1)n2-c1ccccc1 [SKF-97293] | 16 |
| O=C(Nc1cccc(-c2nn3ccccc3c2-c2ccnc(Nc3cccc(C(F)(F)F)c3)n2)c1)c1c(F)cccc1F [GSK292658] | 18 |
| CCCCc1nn2ncccc2c1-c1ccnc(Nc2ccc(N3CCN(C)CC3)cc2)n1 [GW684941] | 0 |
| Fc1ccc(-c2ncn(C3CCNCC3)c2-c2ccnc(Oc3ccc(-c4ccccc4)cc3)n2)cc1 [SB-245391] | 0 |
| FC(F)(F)c1ccc(/C=C/c2cncnc2Nc2ccc3[nH]c(Cc4ccccc4)nc3c2)cc1 [GW709199] | 0 |
| CC(=O)N1CCN(c2ccc(Nc3nccc(-c4sc(C(C)C)nc4-c4cccc(NS(=O)(=O)c5cccc(Cl)c5)c4)n3)cn2)CC1 [GSK1660437] | 14 |
| CC(=O)Nc1nc2cnc(Nc3cc(NC(=O)c4cccc(C5(C#N)CC5)c4Cl)ccc3C)nc2s1 | 14 |
| NCCCC(NC(=O)c1cc(Br)c(-c2ccnc3[nH]ccc23)s1)c1ccccc1.O=C(O)C(F)(F)F.O=C(O)C(F)(F)F (stereo not shown) [GSK1287544] | 51 |
| CN(C)Cc1ccc(-c2ccc3c(Nc4ccc(Oc5ccccn5)cc4)ccnc3c2)o1 [GW567148] | 4 |
| Cn1cc(-c2ccc3c(c2)CCN3C(=O)Cc2cccc(Cl)c2)c2c(N)ncnc21 [GSK2606590] | 40 |
| O=c1[nH]cc(-c2ccc(N3CCOCC3)cc2)c2sc(-c3cn[nH]c3)cc12 [GSK2276055] | 0 |
| CN1CCN(Cc2cccc(-c3ccc4c(Nc5ccc(Oc6ccccc6)cc5)ccnc4c3)c2)CC1 [GW578342] | 0 |
| COc1cccc(-c2ccc3c(NC(=O)C4CC4)n[nH]c3n2)c1 [SB-710903] | 20 |
